Compound activity (PubChem)
An excerpt weighted towards active compounds, which were near 8% of everything screened.
FMDV inh: foot and mouth disease virus antiviral activity. FMDV antiviral cell-based qHTS. Potency, µM (doses to about 57.9 µM), inactives show top-dose activity change, negative = inhibition, most hits filed as inhibitors. 410,000 tested, 1.2% active. AID 1159524; calls by dose curve; tested in HEK293T cells; further: read-out not given here; potency means the concentration at half of the fitted maximal effect; on the % scale 0 is the no-effect control and ±100 the full control effect; nearly all actives have a fitted effect of over 45% in size
SARS PLpro yeast-1: inhibitors of SARS-CoV papain-like protease in yeast; 330,000 tested, 0.19% active; Potency, µM (doses to about 32.9 µM), without a hit: at the top dose activity, positive = growth rescue, hits mostly activators; AID 485353; S. cerevisiae expressing SARS-CoV PLpro, growth rescue; calls by dose curve; further: potency means the concentration at half of the fitted maximal effect; 0% is about no effect; nearly all actives have a fitted effect of over 55% in size
HCV inhibitor: blocks hepatitis C virus; Huh7.5.1 HCVcc-Cre infection, luciferase reporter, 44 h; Potency, µM (top dose mostly 41.8 µM), inactives show at the highest dose activity change, negative = inhibition, hits mostly inhibitors; 340,000 tested, 3.4% active; active means well fitted inhibition curve with a large enough effect; inconclusive means small, poorly fitted or top-dose-only effect, or another doubt; inactive means no such curve, though single readings can be large or run the other way; further: potency means the concentration at half of the fitted maximal effect; on the % scale 0 is the no-effect control and ±100 the full control effect
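Reporter virus HCVcc-Cre (~0.5 moi) infects cells exposed to compound; seeding density 1,000 cells/well with 4 h settling beforehand. Luminescence, 15 sec read, taken 44 h post-infection following a 15 min RT substrate incubation.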
HCMV antiviral: human cytomegalovirus inhibition; HFF cells, HCMV-luciferase reporter, 72 h; hits give low values; activity change, negative = inhibition, % at 57.5 µM; 410,000 tested, 4.5% active; AID 1259415; in the data active means activity change below about -60%; inconclusive means no clear call, values can overlap the other calls; inactive means above about -39%; further: on the % scale 0 is the no-effect control and ±100 the full control effect
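Two-dose cell screen: HFF monolayers treated with compounds and infected with luciferase-expressing HCMV at 1 PFU/cell, 72 h at 37C, then lysed for luciferase measurement.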
LASV entry inh: Lassa virus entry inhibition. Potency, µM (highest dose often 37.9 µM), for inactives: top-dose activity change, negative = inhibition, usual class: inhibitors. 300,000 tested, 1.2% active. Lassa virus pseudotype entry inhibition, cell reporter; calls by dose curve; tested in HEK293 cells; further: potency means the concentration at half of the fitted maximal effect; on the % scale 0 is the no-effect control and ±100 the full control effect; nearly all actives have a fitted effect of over 50% in size
Marburg entry inh: inhibitors of Marburg virus binding or cell entry; Marburg virus pseudotyped entry inhibition, cell reporter; Potency, µM (doses to about 37.8 µM), for the others: at the top dose activity change, negative = inhibition, usual class: inhibitors; 300,000 tested, 1.8% active; calls by dose curve; tested in HEK293 cells; further: potency means the concentration at half of the fitted maximal effect; on the % scale 0 is the no-effect control and ±100 the full control effect
SARS PLpro yeast-2: Inhibits SARS-CoV PLP in yeast, hit validation | yeast expressing SARS-CoV PLpro, growth phenotype rescue | 1,000 tested, 19% active | calls only | shares compounds with SARS PLpro yeast-1; call rule not given here
* marks the source's active call; other numbers are inactive results; i = inactive; ? = inconclusive; . = not tested or not shown; + = active, no number; [ ] = remark or other dose.

SMILES	FMDV inh	SARS PLpro yeast-1	HCV inhibitor	HCMV antiviral	LASV entry inh	Marburg entry inh	SARS PLpro yeast-2
Cc1ccc(C2=NCC(C)n3c2c2ccccc2[n+]3[O-])cc1 (centres undefined)	.	.	.	18.6	.	.	.
CCCCNC(=S)NC(=O)c1ccccc1Br	35.5%	11.2µM*	-0.5%	-11.3	5.3%	12.2%	+
CCSc1nnc(NC(=O)C(Cc2ccccc2)n2cccc2)s1 (centres undefined)	-24.8%	?	6.6%	-8.1	.	.	i
C=CCn1c(O)c(N=NC(=S)Nc2cccc(C)c2)c2ccccc21	-37.7%	?	?	-36.7	?	?	+
COc1cccc(NC(=O)C2CCCN2S(=O)(=O)c2ccc3nc(-c4ccccc4)[nH]c3c2)c1 (centres undefined)	?	.	.	-35.7	13.3%[46.1 µM]	.	.
CCOc1ccc(OCC)c(NC(=O)CSc2nnnn2CC)c1	7.2%	-9.1%	?	30.3	-8.8%	?	.
CCCN(CC(=O)Nc1ccc(C)cc1Br)CC(=O)Nc1ccc(F)c(F)c1F	-7.2%	?	?	24.7	-12.9%	?	i
CC(=O)NCCc1cc2ccc(C)cc2[nH]c1=O	-4.1%	?	-4.5%	95.1	3.8%	0.7%	i
CCOc1ccc(-c2nc(CNC(=O)NC3CCCCC3)c(C)o2)cc1	17.2%	.	.	8.6	26.3%[46.1 µM]	.	.
CCOC(=O)C1=C(CNCc2ccc(C)cc2)NC(=O)NC1c1cc(C)ccc1C (centres undefined)	?	?	2.9%	-7.4	0.5%	-26.9%	i
CN(C)NC(=S)Nc1ccc(Cl)cc1	.	11.2µM*	12.1%	-9.1	3.9%	15.3%	+
COc1cc(C(=O)NCC(=O)N/N=C(/C)c2cccs2)cc(OC)c1OC	-22.3%	?	-4.4%	8.6	-3.2%	?	i
CC(=NC(C)C)C1=C(O)CCC1=O	0.0%	?	5.7%	?	-12.1%	17.8%	i
Cc1ccccc1NC(=O)/C(C#N)=C/c1ccc(Cl)cc1Cl	60.3%	.	.	3.6	-1.2%[46.1 µM]	-15.4%[46.1 µM]	.
COc1ccc(-c2csc(NC(=O)CS(=O)(=O)c3ccccc3)n2)cc1OC	?	.	.	-38.0	.	.	.
CCN(CC)S(=O)(=O)c1ccc(S(=O)(=O)N2CCCC2C(=O)O)cc1 (centres undefined)	6.4%	22.4µM*	-1.8%	11.7	-10.7%	2.0%	i
COc1ccc(C(=O)NC(=S)NNC(=O)c2cnccn2)cc1OC	-13.9%	3.98µM*	?	?	-23.9%	?	?
CCCC(C(=O)O)N1C(=O)/C(=C/c2cccn2C)SC1=S (centres undefined)	0.4%	?	8.2%	-38.7	-8.1%	4.2%	i
Cc1cc(C)nc(Nc2nc3ccccc3o2)n1	0.0%	-0.3%	-16.0%	68.0	-20.0%	-0.6%[46.1 µM]	.
CCc1cccc(NC(=O)CCNS(=O)(=O)c2ccc3c(c2)CCN3C(C)=O)c1	-10.8%	.	.	-3.9	0.5%[46.1 µM]	1.1%[46.1 µM]	.
Brc1ccc(C2N3CCCN23)cc1 (centres undefined)	1.6%	17.8µM*	6.9%	24.6	15.3%	22.3%	?
CCc1nnc(NC(=O)CSc2nccn2-c2cccc(C)c2)s1	-26.9%	12.6µM*	4.7%	-16.5	.	.	i
COc1cccc(C(=O)N2c3ccc(C)cc3C(C)(c3ccccc3)CC2(C)C)c1 (centres undefined)	?	.	.	-32.7	-21.9%[46.1 µM]	.	.
CCOC(=O)c1oc2ccccc2c1CN1CCN(C(=O)c2ccccc2)CC1	?	3.55µM*	-19.5%	2.6	?	-2.3%	i
N#Cc1nc(-c2cccs2)oc1NCc1ccccc1	9.9%	-23.3%	5.8%	16.3	17.5%	5.9%[46.1 µM]	.
COc1ccc(CC(=O)Nc2ccc(C)c(S(=O)(=O)N3CCCCCC3)c2)cc1	-19.7%	1.1%	?	-0.2	.	.	.
COc1cccc(-c2nc3cc(SC)ccc3cc2CN(C(=O)c2sccc2C)C2CC2)c1	-2.7%	.	.	.	.	.	.
